The record followed here is PubChem BioAssay (EPA / NIEHS).

Read-out in test [1]: Interleukin-6 (IL6), IL6 (gene 3569)
The test is described as follows: BSK_CASM3C_IL6: BioMAP Diversity Plus: CASM3C Assay for Interleukin-6 (IL6) Biomarker Activity for (AID 2283040). The note with it: primary human coronary artery smooth muscle cells; actives raise or lower the signal.

Read-out in test [2]: Tissue plasminogen activator (tPA), PLAT (gene 5327)
The test is described as follows: BSK_BE3C_tPA: BioMAP Diversity Plus: BE3C Assay for Tissue plasminogen activator (tPA) Biomarker Activity (AID 2283041).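 On outcome: tPA level quantified by ELISA one day after compound addition.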 Particulars: primary human bronchial epithelial cells; actives raise or lower the signal. Put shortly: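 Gain- or loss-of-signal in tPA, measured by ELISA, derived by bidirectional fitting against DMSO. Cells: human primary bronchial epithelial; read at 24 h after chemical dosing.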

Read-out in test [3]: Interleukin-8 (IL8), CXCL8 (gene 3576)
The test is described as follows: BSK_CASM3C_IL8: BioMAP Diversity Plus: CASM3C Assay for Interleukin-8 (IL8) Biomarker Activity (AID 2283042).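 Further: IL-8 protein level quantified by ELISA.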 Particulars: primary human coronary artery smooth muscle cells; actives raise or lower the signal.

Read-out in test [4]: Human Leukocyte Antigen - DR isotype (HLADR), HLA-DRA (gene 3122)
The test is described as follows: BSK_CASM3C_HLADR: BioMAP Diversity Plus: CASM3C Assay for Human Leukocyte Antigen - DR isotype (HLADR) Biomarker Activity (AID 2283043).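 Further: cell-surface HLA-DR protein level quantified by ELISA.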 Particulars: primary human coronary artery smooth muscle cells; actives raise or lower the signal.

Read-out in test [5]: Macrophage colony-stimulating factor (MCSF), CSF1 (gene 1435)
The test is described as follows: BSK_CASM3C_MCSF: BioMAP Diversity Plus: CASM3C Assay for Macrophage colony-stimulating factor (MCSF) Biomarker Activity (AID 2283044).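 Further: M-CSF protein amount quantified by ELISA after 24 h exposure.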 The note with it: primary human coronary artery smooth muscle cells; actives raise or lower the signal.

Read-out in test [6]: Low-density lipoprotein receptor (LDLR), LDLR (gene 3949)
The test is described as follows: BSK_CASM3C_LDLR: BioMAP Diversity Plus: CASM3C Assay for Low-density lipoprotein receptor (LDLR) Biomarker Activity (AID 2283045).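 Further: LDLR protein level on the cell surface quantified by ELISA.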 The note with it: primary human coronary artery smooth muscle cells; actives raise or lower the signal.

Read-out in test [7]: Monocyte Chemoattractant Protein-1 (MCP1), CCL2 (gene 6347)
The test is described as follows: BSK_CASM3C_MCP1: BioMAP Diversity Plus: CASM3C Assay for Monocyte Chemoattractant Protein-1 (MCP1) Biomarker Activity (AID 2283046).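 Further: MCP-1 level quantified by ELISA 24 h after dosing.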 The note with it: primary human coronary artery smooth muscle cells; actives raise or lower the signal.

Test [8] can be described thus: BSK_CASM3C_Proliferation: Cell Proliferation Assessment in the BioMAP Diversity Plus: CASM3C Assay (AID 2283047).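 Further: sulforhodamine B total protein stain as relative cell number at 560 nm; sub-confluent cells exposed 48 h before staining; fitted both ways against DMSO so gain or loss of cell number.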 The note with it: primary human coronary artery smooth muscle cells.
Read-out in test [9]: Monokine induced gamma interferon (MIG), CXCL9 (gene 4283)
The test is described as follows: BSK_CASM3C_MIG: BioMAP Diversity Plus: CASM3C Assay for Monokine induced gamma interferon (MIG) Biomarker Activity (AID 2283048).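 Further: MIG protein level measured by ELISA.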 The note with it: primary human coronary artery smooth muscle cells; actives raise or lower the signal.

Read-out in test [10]: serum amyloid A (SAA), SAA1 (gene 6288)
The test is described as follows: BSK_CASM3C_SAA: BioMAP Diversity Plus: CASM3C Assay for serum amyloid A (SAA) Biomarker Activity (AID 2283049).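 Further: SAA protein level quantified by ELISA.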 The note with it: primary human coronary artery smooth muscle cells; actives raise or lower the signal.

Structures are written as SMILES. Where “and” joins values, the source holds several entries; their conditions need not be identical. Identical values can stand only once. Where a structure was tested more than once in an assay, its records may differ in their call. Calls of active or inactive are those of the source. How the source made its calls: active means hit-call score of the fitted dose curve at least 0.9, where 1 is the maximum; inactive means score below 0.9.

In the case of `C=CC(=O)OCCC(F)(F)C(F)(F)C(F)(F)C(F)(F)F`, the outcome in test [1], in [2], in test [3], in [4], in test [5] and in test [6] was inactive. The outcome in test [7], in [8] and in test [10] was inactive. The AC50 in test [8] is 15 µM (active); in test [9], 41.1 µM (active) and 30 µM (active).
On to `CCOC(=O)CC(=O)C(F)(F)C(F)(F)F`, for which the result in [1], in test [2], in test [3], in [4], in test [5] and in test [6] was inactive. Further, the result in test [7], in test [8], in test [9] and in test [10] was inactive.
For `CCN(CCO)S(=O)(=O)C(F)(F)C(F)(F)C(F)(F)C(F)(F)C(F)(F)C(F)(F)C(F)(F)C(F)(F)F`, the outcome in test [1], in test [2], in test [3], in test [4], in [5] and in [7] was inactive. Besides, the result in test [10] was inactive. Further, the AC50 in test [4] was 15.6 µM (active); in test [5], 35.3 µM (active); in test [6], 7.08 µM (active) and 8.16 µM (active); in [8] it was 15.5 µM (active) and 16.5 µM (active); in test [9] it was 8.09 µM (active) and 7.66 µM (active); in test [10], 7.99 µM (active).
On to `Cc1ccc(O)c(-n2nc3ccccc3n2)c1`, for which the result in [1], in [2], in test [3], in [4], in test [5] and in test [6] was inactive. Moreover, the outcome in test [7], in test [8], in [9] and in [10] was inactive.
As for `NCC(F)(F)C(F)(F)C(F)(F)C(F)(F)C(F)(F)C(F)(F)C(F)(F)C(F)(F)F`, the outcome in test [1], in test [2], in test [3], in [4], in test [5] and in test [6] was inactive. In addition, the result in test [7], in [8], in test [9] and in [10] was inactive.
Turning to `Cc1cnccn1`, the result in test [1], in [2], in test [3], in [4], in test [5] and in test [6] was inactive. Also, the result in test [7], in test [9] and in test [10] was inactive. For the same compound, the AC50 in test [8] was 0.196 µM (active).
For the compound `CC1=CC2C3C=CC(C3)C2C1C` (configuration not stated), the result in test [1], in [2], in [3], in test [4], in test [5] and in test [6] was inactive. Further, the outcome in test [7], in test [8], in test [9] and in [10] was inactive.
Consider `C=CC(=O)OCC(F)(F)C(F)(F)C(F)(F)C(F)(F)C(F)(F)C(F)(F)C(F)(F)C(F)F`, for which the result in test [1], in test [2], in test [3], in test [4], in [5] and in [6] was inactive. The outcome in test [7], in test [8], in [9] and in test [10] was inactive.
For `O=S(=O)(OCC(F)(F)F)C(F)(F)C(F)(F)C(F)(F)C(F)(F)F`, the result in test [1], in test [2], in test [3], in test [4], in test [5] and in test [6] was inactive. Moreover, the result in [7], in test [8], in [9] and in test [10] was inactive. Besides, the AC50 in [9] is 30 µM (active); in test [10], 0.653 µM (active).
Consider `Cc1cc(O)c(C(C)(C)C)cc1C(C)(C)C`, for which the AC50 in test [1] was 5.61 µM (active); in test [2] it was 5.21 µM (active); in [3], 8.77 µM (active); in test [4], 3.5 µM (active); in test [5] it was 4.59 µM (active); in test [6], 5.37 µM (active). For the same compound, the AC50 in [7] was 5.83 µM (active); in [8], 3.85 µM (active); in test [9], 12.5 µM (active); in test [10], 4.22 µM (active).
For `C[C@]12CC[C@H]3C(=CCc4cc(O)ccc43)[C@@H]1CCC2=O`, the result in test [1], in [2], in [3], in [4], in [5] and in test [7] was inactive. Besides, the result in test [8], in test [9] and in [10] was inactive. Also, in [6], the AC50 was 14.3 µM (active).
With `O=C1C=CC(=O)N1c1ccc(Cc2ccc(N3C(=O)C=CC3=O)cc2)cc1`, the AC50 in test [1] is 9.64 µM (active); in test [2], 3.46 µM (active); in test [3], 11 µM (active); in [4] it was 2.88 µM (active); in [5] it was 5.07 µM (active); in test [6] it was 2.03 µM (active). Besides, the concentration at half-maximal activity (AC50) is 4.19 µM (active) in test [7], 0.688 µM (active) in test [8], 5.42 µM (active) in test [9] and 3.21 µM (active) in [10].
For `CNS(=O)(=O)C(F)(F)C(F)(F)C(F)(F)C(F)(F)C(F)(F)C(F)(F)C(F)(F)C(F)(F)F`, the result in test [1], in [3], in [4], in test [5], in test [6] and in test [7] was inactive. Besides, the result in test [8], in [9] and in test [10] was inactive. In addition, the AC50 in [2] was 220 nM (active) and 654 nM (active); in test [8], 35.4 µM (active).
For `O=C(O)C(F)(F)C(F)(F)C(F)(F)OC(F)(F)F`, the outcome in test [1], in [2], in test [3], in test [4], in test [5] and in test [6] was inactive. The outcome in test [7], in [8], in [9] and in test [10] was inactive.
In the case of `CO[Si](C)(CCC(F)(F)C(F)(F)C(F)(F)C(F)(F)C(F)(F)C(F)(F)F)OC`, the outcome in test [1], in test [2], in [3], in [4], in [5] and in [6] was inactive. The result in test [7], in test [8], in test [9] and in test [10] was inactive.
For the compound `Cc1cc(C)c(O)c(C(C)(C)C)c1`, the AC50 in [1] is 29.6 µM (active); in test [2], 29.6 µM (active); in test [4], 25.5 µM (active); in test [5], 22.7 µM (active); in [6], 20 µM (active); in test [7], 24.9 µM (active). Moreover, the figures for the AC50 in test [8], in [9] and in test [10] were 25.3 µM (active), 29.3 µM (active) and 20 µM (active), respectively. Also, in [3], the outcome was inactive.

For orientation: AC50 means the midpoint of the concentration-response curve, whichever way the signal moves.
